# The campaign covered roughly 13,000 compounds. About 3,200 (25%) showed an effect of 50% or more. The list shows a part of the results.
# Tested on: P. falciparum stage V gametocytes
# Design: BacTiter-Glo ATP luminescence viability of purified stage V gametocytes in 384-well plates, per cent inhibition versus DMSO
# Conditions: 48 h, 5 µM; inhibitor
row,SMILES,% Inhibition [%]
1,CN1CCN(CCCN(Cc2ccc(-c3cccc(CNC4CCCC4)c3)cc2)C(=O)Nc2ccccc2)CC1 [TCMDC-140605],107.6
2,CCCCN1Cc2c(n(CC(=O)Nc3ccccc3)c3cc(-c4ccccc4)nn3c2=O)C1=O [TCMDC-125585],-0.9231
3,COc1cc2nc(NCCc3cccc(Cl)c3)nc(NCc3ccccc3)c2cc1OC [TCMDC-135266],90.56
4,COc1ccc(CN2CCCN(Cc3cccc(NC(=O)c4cc5ccccc5s4)c3)CC2)cc1 [TCMDC-141867],-63.54
5,CCOC(=O)c1ccc(Nc2cc(Nc3ccc(C(=O)OCC)cc3)nc(C)n2)cc1 [TCMDC-125781],36.3
6,COc1ccc2ncc(F)c(CCN3CCC[C@H](CNCc4ccc5c(n4)NC(=O)CS5)C3)c2n1 [TCMDC-136318],98.5
7,O=C(NC1CCC(CN2CCC(c3c[nH]c4ccccc34)CC2)CC1)c1cn(Cc2ccccc2)c2ccccc12 (stereo not drawn) [TCMDC-139888],107.9
8,Oc1ccccc1-c1nc2cccnc2n1CCc1cccc(C(F)(F)F)c1 [TCMDC-135091],14.7
9,Cc1cc(-c2ccnc(Nc3cccc(C#N)c3)n2)cc(C)c1O [TCMDC-133719],-73.96
10,N#Cc1ccc2c(c1)CN(C1CCC(NC(=O)c3cc(-c4ccc(Cl)cc4)cs3)CC1)CCC2 (stereo not drawn) [TCMDC-133504],5.468
11,COCCNCc1ccc(-c2ccc3c(Nc4ccc(F)cc4Cl)ccnc3c2)o1 [TCMDC-138448],12.72
12,OCCn1c(CNCCCNc2nc3ccccc3[nH]2)cc2c(Cl)cc(Cl)cc21 [TCMDC-140142],2.661
13,CN(C)CCC1CCN(CCS(=O)(=O)c2cccc(Nc3ccc(-c4cccc(F)c4)cn3)c2)CC1 [TCMDC-134375],43.14
14,CC(CN(C)C)C(=O)Nc1cccc(-c2cccc(-c3nc4ccccc4[nH]3)c2)c1 (stereo not shown) [TCMDC-137101],94.09
15,C=C(NC(=O)C1CCCCC1)C(=O)OC [TCMDC-131685],0.06563
16,O=C(NCCCCCN1CCC(c2c[nH]c3ccccc23)C1)Nc1ccc(Cl)c(Cl)c1 (stereo not shown) [TCMDC-139169],-42.12
17,Cc1cccc2nc(-c3ccc(-c4ccc(NC(=O)Nc5ccc(F)c(F)c5F)cc4)s3)[nH]c12 [TCMDC-133222],-13.04
18,CNCCNCc1ccc(-c2ccc(-c3nc4c(C)cccc4[nH]3)s2)cc1 [TCMDC-132828],96.61
19,Cc1c(Oc2ccc(-n3ccnc3)cc2)ncnc1N1CCC2(CC1)CNCc1ccccc12 [TCMDC-137157],6.86
20,CN1CCN(c2ccnc3ccc(NC(=O)Nc4cccc(C#N)c4)cc23)CC1 [TCMDC-139323],13.5
21,S=C(Nc1cccc(Cl)c1)NC1CCN(c2ccnc3cc(Cl)ccc23)C1 (stereo not shown) [TCMDC-133400],41.6
22,COc1ccc(CC2(c3ccc(F)cc3)N=C(N)N(CCCc3ccc4c(c3)OCO4)C2=O)cc1 (stereo not shown) [TCMDC-136540],-15.69
23,Cc1noc(C)c1-c1ccc2c(Nc3ccccc3C(C)(C)C)c(C(=O)NCc3ccc(OC(C)C)cc3)cnc2c1.Cl [TCMDC-136370],-53.99
24,Cc1c(S(=O)(=O)Nc2cccc(CCN3CCCCC3CCN3CCCC3)c2)sc2ccc(Cl)cc12 (stereo not shown) [TCMDC-134097],7.809

row,SMILES,% Inhibition [%]
1,COCCOc1ccc(C(F)(F)F)cc1NC(=O)Cc1c(F)cccc1Cl [TCMDC-125025],-70.46
2,COc1ccc2nccc([C@@H](O)CN3CCC(NCc4ccc5c(c4)NC(=O)CS5)CC3)c2n1 [TCMDC-141173],12.99
3,COc1cc(Nc2nccc(N3CCC(NC(=O)c4cccc(NC(C)=O)c4)C3)n2)cc(OC)c1OC (stereo not drawn) [TCMDC-133622],-17.51
4,CS(=O)(=O)c1ccc2nc(-c3cc(-c4cccc(F)c4)cnc3N)[nH]c2c1 [TCMDC-133134],32.71
5,CC(C)CNCc1ccc(-c2cccc(CN(C(=O)NCCc3ccccc3)C3CCN(Cc4ccccc4)CC3)c2)cc1 [TCMDC-140615],77.17
6,COc1ccc(NC(=O)Nc2ccc(-c3ccc(-c4nc5cccc(C)c5[nH]4)s3)cc2)cc1 [TCMDC-133243],-2.294
7,CC(=O)Nc1ccc(OCCN(CC(C)(C)C)c2ccc(C#N)c(C(F)(F)F)c2)c(Cl)c1 [TCMDC-132786],66.46
8,Clc1ccc2c(NCCc3ccccn3)ccnc2c1 [TCMDC-123461],8.42
9,CN(C)CCN1CCN(Cc2ccc(-c3cccc(-c4nc5ccccc5[nH]4)c3)cc2)CC1 [TCMDC-133795],73.83
10,CN(Cc1ccccc1)C1CCN(CCc2c[nH]c3ccc(F)cc23)CC1 [TCMDC-131970],10.21
11,Cc1cccc2[nH]c(-c3ccc(-c4cccc(NC(=O)NCc5ccccc5)c4)cc3)nc12 [TCMDC-133162],-12.85
12,C=CCCCNCC(NCCCNc1cc(=O)c2ccccc2[nH]1)c1cc(Br)cc(Br)c1 (stereo not shown) [TCMDC-140371],-52.81
13,Fc1ccc(Nc2ccnc3cc(-c4ccc(CN5CCOCC5)o4)ccc23)c(Cl)c1 [TCMDC-138450],-9.806
14,O=C(NCc1cccc(F)c1)Nc1cccc(-c2cccc(-c3nc4ccccc4[nH]3)c2)c1 [TCMDC-133290],0.3342
15,COc1ccc(NC(=O)/C=C/c2ccc(Cl)c(C(F)(F)F)c2)cc1OCCN(C(C)C)C(C)C [TCMDC-139646],-39.1
16,COc1ccc2nccc([C@@H](O)CN3CCC(NC(=O)c4nc(Cl)c(Cl)c(N)c4Cl)CC3)c2c1 [TCMDC-140771],4.246
17,COc1ccc(-c2ccc(NC(=O)c3cccc(Cl)c3)cc2)cc1CN1CCC(O)CC1 [TCMDC-133334],46.17
18,O=C(O[C@@H]1CN[C@H](C#Cc2cc3c(Nc4ccc5c(cnn5Cc5ccccc5)c4)ncnc3s2)C1)N1CCCC1 [TCMDC-135376],21.76
19,CN(C(=O)/C=C/c1cc(C(F)(F)F)ccc1F)C1CCN(CCCCCNC(=O)/C=C/c2ccc(Cl)c(Cl)c2)C1 (stereo not drawn) [TCMDC-139997],27.91
20,O=C(NC1CC1)c1cnc(N2CCC(COc3cccc(F)c3)CC2)c(Cl)c1 [TCMDC-134030],7.356
21,CCCCCCCN(Cc1ccc(OC(C)(C)C(=O)OCC)cc1)C(=O)Nc1ccccc1OC(F)(F)F [TCMDC-131918],45.53
22,CN(C)c1cccc2c1nc(-c1ccco1)n2CC1CCCN1 (stereo not shown) [TCMDC-133408],-1.299
23,CCCNCc1ccc(-c2ccc(CN(CCOC)C(=O)c3cnc(C)cn3)cc2)nc1 [TCMDC-141534],98.71
24,CC(C)c1ccc(-c2nc3ncc(Cl)cc3[nH]2)cc1 [TCMDC-125093],64.2

row,SMILES,% Inhibition [%]
1,COc1ccc(Oc2ccccc2CNCC2CCN(CC3CCCCC3)CC2)cc1 [TCMDC-141413],81.97
2,Cl.c1ccc(CN2CCN(CCNc3c4ccccc4nc4ccccc34)CC2)cc1 [TCMDC-137571],58.89
3,O=C(Nc1nc2cc(S(=O)(=O)NCCCN3CCOCC3)ccc2n1CCCn1ccnc1)c1ccc(Cl)cc1 [TCMDC-141624],31.25
4,OCC1CCN(Cc2cccc(-c3ccc(-c4nc5ccc(C(F)(F)F)cc5[nH]4)cc3)c2)CC1 [TCMDC-133123],76.36
5,CCc1ccc2c(c1O)CCN(C)C2Cc1ccccc1Cl (stereo not shown) [TCMDC-137165],18.04
6,O=C(NCCCN1CCN(c2cccc(Cl)c2)CC1)c1ccc(-c2nc3cc(Cl)c(Cl)cc3[nH]2)cc1 [TCMDC-140077],1.638
7,Oc1ccc2[nH]c(-c3ccc(OC(F)(F)F)cc3)nc2c1CNC1CCCC1 [TCMDC-136530],-82.26
8,Cc1ccc2[nH]c3c(NCCCN(C)C)ncnc3c2c1 [TCMDC-124580],4.888
9,CCCCCN1CCCN(Cc2cccc(NC(=O)c3ccc4ccccc4c3)c2)CC1 [TCMDC-141854],-83.26
10,Nc1nonc1-c1nc2c(-c3cccc(Cl)c3)nccc2n1CCCNC(=O)Cc1ccc(Cl)cc1 [TCMDC-135207],32.87
11,OC(CN(Cc1ccccc1)Cc1ccccc1)Cn1c2ccc(Cl)cc2c2cc(Cl)ccc21 (stereo not shown) [TCMDC-125720],14.45
12,CN(C)S(=O)(=O)n1ccc2c3c(N)nc(N)nc3ccc21 [TCMDC-137973],-6.92
13,COC(=O)c1ccc2nc(-c3cc(OC)c(O)c(C(=O)NC4CCN(Cc5ccccc5)CC4)c3)[nH]c2c1 [TCMDC-140427],6.107
14,CC[C@H](C)CNC(=O)c1cncc(-c2ccc(CNCC3CNCCCO3)cc2)c1 (stereo partly shown) [TCMDC-134269],2.096
15,CS(=O)(=O)c1ccc(OCCCN(Cc2ccccc2C(F)(F)F)c2ccc(C#N)c(C(F)(F)F)c2)cc1 [TCMDC-135467],19.91
16,COc1ccc2nc(C)cc(Nc3ccc(Oc4ccc(Cl)c5ccccc45)c(Cl)c3)c2c1 [TCMDC-123856],5.816
17,COc1cc([N+](=O)[O-])ccc1NC(=O)c1cc(Cl)ccc1O [TCMDC-124051],28.26
18,O=C(Nc1ccc(-c2ccccc2)cc1)Nc1cccc(Cn2ncc(N3CCCNCC3)c(Cl)c2=O)c1 [TCMDC-141923],12.88
19,COc1ccc(Cl)cc1NC(=O)C(C)Nc1ccc(-c2ccccc2)cc1 (stereo not shown) [TCMDC-123559],-53.48
20,CCC/C=C/c1c(CNCCCNc2cc(=O)c3ccccc3[nH]2)sc(CC)c1Br [TCMDC-140971],58.98
21,COC(=O)c1cc(NC(=O)Nc2ccc(Cn3ncc(N4CCCNCC4)c(Cl)c3=O)cc2)cc(C(=O)OC)c1 [TCMDC-133324],3.06
22,CCCCCCCN1CC[C@@H](CCCc2ccnc3ccc(OCCCCNC(N)=NO)cc23)[C@@H](CC)C1 [TCMDC-139839],107.7

# — article PMC4552634, “A New Set of Chemical Starting Points with Plasmodium falciparum Transmission-Blocking Potential for Antimalarial Drug Discovery” (PLoS ONE, 2015)
